The text below walks through data of PubChem BioAssay.

Calls of active or inactive are those of the source.

Assay [1] can be described thus: E. coli DRC41 culture turbidity changes, primary screen, E. coli filamentation inducer project, strain DRC41, OD650, 48 h (AID 1152).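 Also: E. coli MC1000 strain DRC41 lacking acrAB efflux pump and sulA.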 The conditions noted are these: E. coli DRC41 (acrAB sulA), higher = more signal, called active from +8 up or from −8 down.
The nature of assay [2]: small-molecule binders of probe aLefty1, primary screen, biochemical, small-molecule microarray, 635/667 nm fluorescence (AID 1153).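 Also: score merges spot fluorescence with signal-to-noise ratio from the scanned slide images.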 To be noted: higher = more signal.
Assay [3] can be described thus: PSAC antagonists in infected red cells, primary screen, cell-based, P. falciparum Indochina, OD700, 1 h (AID 1154). To be noted: P. falciparum Indochina infected RBC osmotic lysis, higher = more signal, called active from +8 up or from −8 down.
The nature of assay [4]: PSAC antagonists in infected red cells, primary screen, cell-based, P. falciparum Indochina, OD700, 2 h (AID 1155).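 Also: lysis reports solute entry through the parasite surface anion channel PSAC; channel blockers reduce lysis of infected cells.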 To be noted: P. falciparum Indochina infected erythrocytes, osmotic lysis OD700; higher = more signal, called active from +8 up or from −8 down.
A short description of assay [5]: osmotic lysis modulators in infected erythrocytes, primary screen, PSAC antagonist project, cell-based, P. falciparum Indochina, OD700, 3 h (AID 1156). To be noted: higher = more signal, called active from +8 up or from −8 down.
Assay [6] in a line: PSAC antagonists in infected red cells, primary screen, cell-based, P. falciparum Indochina, OD700, 18 h (AID 1157). The conditions noted are these: P. falciparum Indochina infected erythrocytes, osmotic lysis OD700, 18 h; higher = more signal, called active from +8 up or from −8 down.
Assay [7] can be described thus: modulators of S6 phosphorylation in cells, primary screen, cell-based, A549, cytoblot, luminescence, serum-stimulated (AID 1158).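 Also: serum-stimulated A549 lung adenocarcinoma cells; signal is phosphorylated S6 detected by cytoblot immunostaining with HRP secondary.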 The conditions noted are these: A549 phospho-S6 cytoblot, 5 h, higher = more signal.
In assay [8] the target is NADPH oxidase 2 (Homo sapiens) (UniProt P04839). Put plainly: NOX2-dependent H2O2 signal modulators, primary screen, NOX inhibitor project, cell-based, HEK293-NOX2, PMA-stimulated, Amplex Red fluorescence (AID 1159). Also: test concentration not given here. The conditions noted are these: 45 min, higher = more signal, called active from +8 up or from −8 down.
Chain of NADPH oxidase 2 (Homo sapiens) (P04839 whole entry, looked up): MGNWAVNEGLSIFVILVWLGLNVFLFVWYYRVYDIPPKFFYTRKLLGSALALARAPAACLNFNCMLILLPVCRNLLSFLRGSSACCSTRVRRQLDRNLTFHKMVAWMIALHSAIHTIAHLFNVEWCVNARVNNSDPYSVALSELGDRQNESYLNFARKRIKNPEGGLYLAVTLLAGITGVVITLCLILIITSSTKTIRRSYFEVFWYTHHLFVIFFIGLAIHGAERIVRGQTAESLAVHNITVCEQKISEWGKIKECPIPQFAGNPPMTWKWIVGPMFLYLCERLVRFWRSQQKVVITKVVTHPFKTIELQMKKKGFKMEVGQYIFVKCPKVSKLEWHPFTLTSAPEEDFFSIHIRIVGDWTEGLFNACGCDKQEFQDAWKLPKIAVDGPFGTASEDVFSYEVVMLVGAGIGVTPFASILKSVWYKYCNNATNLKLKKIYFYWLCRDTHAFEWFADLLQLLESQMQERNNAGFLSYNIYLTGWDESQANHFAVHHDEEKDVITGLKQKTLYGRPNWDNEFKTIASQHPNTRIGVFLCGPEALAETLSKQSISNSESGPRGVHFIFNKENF
Assay [9] concerns the target NADPH oxidase 4 (Homo sapiens) (UniProt Q9NPH5). Kind of assay: NOX4-dependent H2O2 signal modulators, primary screen, NOX inhibitor project, cell-based, HEK293-NOX4, tetracycline-induced, Amplex Red fluorescence (AID 1160). To be noted: 45 min, higher = more signal, called active from +8 up or from −8 down.
Assay [10] deals with NADPH oxidase 5 (Homo sapiens) (UniProt Q96PH1). Kind of assay: NOX5-dependent H2O2 signal modulators, primary screen, NOX inhibitor project, cell-based, HEK293-NOX5, Amplex Red fluorescence (AID 1161). To be noted: HEK293-NOX5, ionomycin, 45 min, higher = more signal.
Chain of NADPH oxidase 5 (Homo sapiens) (Q96PH1 whole entry, looked up): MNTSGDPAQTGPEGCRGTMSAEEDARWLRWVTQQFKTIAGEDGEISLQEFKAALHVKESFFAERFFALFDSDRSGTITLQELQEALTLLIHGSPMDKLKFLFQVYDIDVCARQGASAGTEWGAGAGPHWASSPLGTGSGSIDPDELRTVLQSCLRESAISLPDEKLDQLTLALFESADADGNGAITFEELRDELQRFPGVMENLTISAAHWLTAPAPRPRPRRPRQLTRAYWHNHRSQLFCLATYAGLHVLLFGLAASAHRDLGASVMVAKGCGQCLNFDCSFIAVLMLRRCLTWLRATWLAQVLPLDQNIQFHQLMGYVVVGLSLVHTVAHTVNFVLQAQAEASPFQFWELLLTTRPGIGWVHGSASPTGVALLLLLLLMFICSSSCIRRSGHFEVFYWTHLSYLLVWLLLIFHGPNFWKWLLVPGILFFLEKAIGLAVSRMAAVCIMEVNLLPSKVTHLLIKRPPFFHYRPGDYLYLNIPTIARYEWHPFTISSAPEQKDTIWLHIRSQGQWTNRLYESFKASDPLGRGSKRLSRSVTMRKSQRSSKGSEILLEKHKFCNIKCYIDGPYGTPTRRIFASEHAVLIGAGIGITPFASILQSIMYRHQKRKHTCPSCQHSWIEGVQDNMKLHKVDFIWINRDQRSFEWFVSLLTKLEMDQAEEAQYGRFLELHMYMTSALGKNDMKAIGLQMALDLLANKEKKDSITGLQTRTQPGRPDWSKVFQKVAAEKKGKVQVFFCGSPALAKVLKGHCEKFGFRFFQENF
A short description of assay [11]: A549 cell viability effects, profiling panel, calcein-AM fluorescence, 48 h, basal (AID 1162). Also: test concentration not given here. The conditions noted are these: higher = more signal.
Assay [12] is described as follows: adipocyte viability effects, profiling panel, cell-based, 3T3-L1 adipocytes, calcein-AM fluorescence, 48 h, basal (AID 1163). Also: test concentration not given here. The conditions noted are these: 3T3-L1 adipocytes viability, higher = more signal.
The nature of assay [13]: HepG2 cell viability effects, profiling panel, calcein-AM fluorescence, 48 h, basal (AID 1164). Also: test concentration not given here. The conditions noted are these: higher = more signal.
A short description of assay [14]: MM1S cell viability effects, profiling panel, calcein-AM fluorescence, 48 h, basal (AID 1165).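 Also: viability of MM1S multiple myeloma cells under basal unstimulated conditions; test concentration not given here.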 To be noted: higher = more signal.
Assay [15] in a line: basal RPMI8226 viability, no added stimulus, profiling panel, cell-based, calcein-AM fluorescence, 48 h, PK04 Diversity Set (AID 1166).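 Also: cells grown under basal conditions without added stimulus; test concentration not given here.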 To be noted: RPMI8226 myeloma viability, higher = more signal.
Assay [16] is described as follows: basal HepG2 mitochondrial membrane potential changes, profiling panel, cell-based, JC-1 fluorescence, 24 h, 100 nL compound (AID 1167). Also: test concentration not given here. The conditions noted are these: higher = more signal.
A short description of assay [17]: basal 3T3-L1 adipocyte mitochondrial potential changes, profiling panel, cell-based, JC-1 fluorescence, 3T3-L1 adipocytes, 24 h, 100 nL compound (AID 1168). Also: test concentration not given here. To be noted: JC-1 mitochondrial fluorescence, higher = more signal, called active from +8 up or from −8 down.
A short description of assay [18]: basal RPMI8226 mitochondrial membrane potential changes, profiling panel, cell-based, JC-1 fluorescence, 24 h, 100 nL compound (AID 1169). Also: test concentration not given here. To be noted: RPMI8226 myeloma, JC-1 mitochondrial potential fluorescence, higher = more signal.
Assay [19] in a line: basal MM1S mitochondrial membrane potential changes, profiling panel, cell-based, JC-1 fluorescence, 24 h, 100 nL compound (AID 1170). Also: test concentration not given here. To be noted: higher = more signal.
Assay [20] can be described thus: A549 lung cancer cell viability effects, profiling panel, resazurin fluorescence, 24 h, PK04 Diversity Set (AID 1171). Also: test concentration not given here. To be noted: higher = more signal, called active from +8 up or from −8 down.

Chain of NADPH oxidase 4 (Homo sapiens) (Q9NPH5 whole entry, looked up): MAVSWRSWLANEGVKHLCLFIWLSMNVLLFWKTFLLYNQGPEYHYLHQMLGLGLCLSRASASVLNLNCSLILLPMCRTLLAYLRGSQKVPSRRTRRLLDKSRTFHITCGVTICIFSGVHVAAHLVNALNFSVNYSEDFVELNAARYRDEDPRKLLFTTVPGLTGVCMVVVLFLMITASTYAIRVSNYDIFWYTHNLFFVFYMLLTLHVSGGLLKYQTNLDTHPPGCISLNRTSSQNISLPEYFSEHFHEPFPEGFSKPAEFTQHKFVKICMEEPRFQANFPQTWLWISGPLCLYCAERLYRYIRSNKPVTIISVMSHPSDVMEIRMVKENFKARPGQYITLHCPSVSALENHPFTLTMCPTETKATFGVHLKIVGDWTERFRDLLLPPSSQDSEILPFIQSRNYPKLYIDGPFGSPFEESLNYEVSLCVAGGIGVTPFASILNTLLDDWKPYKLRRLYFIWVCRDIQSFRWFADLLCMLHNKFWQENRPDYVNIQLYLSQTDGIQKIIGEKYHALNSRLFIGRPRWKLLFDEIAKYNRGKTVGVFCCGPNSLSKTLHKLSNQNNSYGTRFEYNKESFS

In the case of `CN1C(=O)C2C=CC(C(O)c3ccc(Br)cc3)N(Nc3ccccc3)C2C1=O` (stereo not given), the z-score in assay [1] was -0.506 (inactive); in assay [3] it was 0.884 (inactive); in assay [4], 0.708 (inactive); in assay [5], 0.302 (inactive); in [6] it was 0.826 (inactive); in assay [7], -0.595. Moreover, the z-score in [8] is -0.592 (inactive); in assay [9] it was -4.5 (inactive); in assay [10], -2.23; in assay [11], 0.622; in [12], -0.384; in assay [13], 1.17. Also, the z-score was -0.0257 in assay [14]; -0.119 in assay [15]; -3.16 in [16]; -1 (inactive) in assay [17]; 0.0774 in assay [18]; -0.425 in [19]. In addition, in assay [20], the z-score was -0.443 (inactive). Also, in assay [2], the composite z-score was 0.106.
Take `CCOC(=O)C1=C[C@@H](C(C)(C)C)N(S(=O)(=O)c2ccc(C)cc2)[C@H]1c1ccc(Cl)c(Cl)c1`: the z-score is -1.27 (inactive) in assay [1]; 1.92 (inactive) in assay [3]; 1.15 (inactive) in assay [4]; -0.335 (inactive) in assay [5]; 0.659 (inactive) in [6]; -0.359 in assay [7]. For the same compound, the z-score in assay [8] was -0.739 (inactive); in assay [9], 0.0493 (inactive); in [10] it was 0.263; in assay [11], -0.292; in assay [12], -0.257; in assay [13] it was -1.36. In addition, the z-score in assay [14] is -0.266; in assay [15] it was -0.986; in [16] it was 4.44; in assay [17], -1.66 (inactive); in [18], -0.981; in assay [19], -1.33. Also, the z-score in assay [20] was -2.26 (inactive). Further, in [2], the composite z-score amounted to 0.157.
For the compound `C=CC[C@@]1(C(=O)NCc2ccccc2)N=C(c2ccc(OCCCO)cc2)O[C@@H]1c1ccccc1CN=[N+]=[N-]`, the z-score in assay [1] is -1.52 (inactive); in assay [3], 24 (active); in [4] it was 8.62 (active); in assay [5], 2.14 (inactive); in assay [6], 1.15 (inactive); in assay [7] it was -0.387. The z-score in assay [8] is -1.15 (inactive); in [9], -0.499 (inactive); in assay [10] it was 0.694; in [11], -0.651; in assay [12] it was 0.115; in [13], -1.09. Further, the z-score in assay [14] was -1.84; in assay [15], -3; in assay [16], -0.675; in [17] it was -1.85 (inactive); in assay [18], -0.979; in assay [19] it was -0.975. In assay [20], the z-score was -1.23 (inactive). In assay [2], this compound came in with a composite z-score of 0.791.
For the compound `NC(=O)NCC#Cc1ccc2c(c1)[C@]1(C(=O)N2)[C@H](C(=O)NC[C@H](O)c2ccccc2)[C@H]2C(=O)O[C@H](c3ccccc3)[C@H](c3ccccc3)N2[C@@H]1c1ccccc1OCCO`, the z-score in assay [1] is 2.23 (inactive); in assay [3] it was 1.15 (inactive); in assay [4], -0.658 (inactive); in [5], 0.0336 (inactive); in [6] it was -2.16 (inactive); in assay [7], 1.5. Besides, the z-score was 0.121 (inactive) in [8]; -1.95 (inactive) in [9]; -1.81 in assay [10]; -0.321 in assay [11]; 1.02 in assay [12]; -0.252 in assay [13]. In addition, the z-score is 0.325 in [14]; -0.636 in [15]; -1.64 in [16]; 1.34 (inactive) in [17]; -0.0808 in assay [18]; -1.01 in assay [19]. For the same compound, in assay [20], the z-score was 1.02 (inactive). This compound also returned a composite z-score in assay [2] of 0.157.
With `O=C1O[C@@H](c2ccccc2)[C@@H](c2ccccc2)N2[C@@H](c3ccc(O)cc3)[C@]3(C(=O)Nc4ccccc43)[C@@H](C(=O)N3CCCCCCC3)[C@H]12`, the z-score in [1] is -0.779 (inactive); in assay [3] it was 0.571 (inactive); in assay [4], -0.0476 (inactive); in assay [5], -1.25 (inactive); in [6], 0.516 (inactive); in assay [7], -0.274. Also, the z-score in assay [8] was 0.915 (inactive); in assay [9] it was 0.522 (inactive); in assay [10] it was 1.57; in assay [11], -0.871; in assay [12], 0.616; in [13], 0.404. Besides, the z-score in assay [14] was -0.391; in assay [15], -2.29; in assay [16], -1.79; in assay [17], 0.145 (inactive); in [18], -0.659; in assay [19], 0.0147. For the same compound, the z-score in assay [20] is -1.09 (inactive). Further, the composite z-score in assay [2] was determined as 2.88.
Consider `C[C@H]1C2[C@H](Cc3ccccc3)NC(=O)[C@]23C(=O)N[C@H](Cc2ccccc2)C(=O)N[C@H](Cc2ccccc2)C(=O)NC/C=C/CCC/C=C/C3[C@@H]2O[C@]12C` (stereo not given in full), for which the z-score is 0.655 (inactive) in assay [1]; 1.75 (inactive) in [3]; 0.452 (inactive) in assay [4]; 0.601 (inactive) in assay [5]; 0.794 (inactive) in assay [6]; 0.282 in assay [7]. Also, the z-score is 0.563 (inactive) in assay [8]; -0.312 (inactive) in assay [9]; 0.875 in [10]; 0.144 in assay [11]; 1.58 in assay [12]; -0.385 in [13]. The z-score in assay [14] was -1.01; in assay [15], -3.48; in assay [16], 1.71; in assay [17] it was -0.77 (inactive); in assay [18], -0.469; in assay [19], -1.08. Moreover, the z-score in assay [20] is -1.5 (inactive). Besides, in [2], the composite z-score is -0.19.
Regarding `CC(C)[Si]1(C(C)C)O[C@@H](c2ccccc2)c2cc(-c3ccc(-c4ccc(Cl)c(Cl)c4)o3)nc(CCc3ccccc3)c21`, the z-score in [1] was -0.792 (inactive); in assay [3], 3.36 (inactive); in assay [4], 0.652 (inactive); in assay [5], -0.443 (inactive); in assay [6], -0.0811 (inactive); in assay [7], -0.507. Besides, the z-score in assay [8] is 0.903 (inactive); in assay [9] it was 0.928 (inactive); in assay [10], 0.44; in assay [11], -0.516; in assay [12] it was -0.694; in [13], 0.433. Moreover, the z-score in [14] was -3.02; in assay [15], -3.72; in assay [16] it was -1.95; in assay [17], -1.72 (inactive); in assay [18] it was -0.965; in [19] it was -1.91. In assay [20], the z-score is -0.748 (inactive). The compound also showed a composite z-score in [2] of -0.0428.
For `C=CCN1C(=O)[C@]2(COC(c3ccc(OCCCO)cc3)=N2)Cc2ccccc21`, the z-score in assay [1] was 0.773 (inactive); in assay [3], 23.7 (active); in assay [4] it was 7.4 (inactive); in [5] it was 3.23 (inactive); in [6], 0.181 (inactive); in assay [7], 1.3. The z-score in [8] was -2.29 (inactive); in assay [9], 0.0437 (inactive); in [10], -2.56; in assay [11], 0.78; in assay [12], 1.94; in assay [13], 0.641. In addition, the z-score in assay [14] was -1.22; in [15], -0.326; in assay [16], 0.53; in assay [17], 0.625 (inactive); in [18], -0.808; in assay [19] it was -0.599. For the same compound, the z-score in assay [20] is -0.183 (inactive). The compound further yielded a composite z-score in [2] of 0.228.
